Most compounds without a hit are left out; they make up all but 0.84% or so of the library.
SRC2 inh: inhibits human steroid receptor coactivator 2; HEK293 GAL4-SRC2 luciferase reporter, luminescence; inhibition, % at 9 µM; 370,000 tested, 0.17% active; AID 651957;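 active = inhibition above the mean inhibition of all tested compounds plus 3 SD, set per campaign, cut at about 52% in these data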;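 also: 0% = DMSO treated cells and 100% = cells given Gossypol at 36 µM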
NR2F2 inh: blocks human COUP-TFII nuclear receptor. inhibition, % at 8.6 µM. 370,000 tested, 0.7% active. HEK293T NGFI-A luciferase reporter, luminescence. P24468;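 active = inhibition above a per-plate cutoff, mean inhibition of test wells between control levels plus 3 SD, cut at about 38% in these data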;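 also: cells cotransfected with COUP-TFII expression vector driving the NGFI-A reporter; 0% = median of COUP-TF2 test wells and 100% = reporter-only cells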
NCOA3 inh: inhibits human SRC3 coactivator; Q9Y6Q9; HEK293 GAL4-SRC3 luciferase reporter, luminescence; inhibition, % at 3.6 µM; 360,000 tested, 0.17% active;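 active = inhibition above a per-campaign cutoff, the mean of all compounds plus 3 SD, cut at about 60% in these data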;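 also: 0% = DMSO-treated cells and 100% = gossypol-treated cells at 36 µM; higher means less SRC3-driven luciferase light from the GAL4 reporter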
Target sequence (Q9Y6Q9 whole entry, looked up, the tested form may be a part): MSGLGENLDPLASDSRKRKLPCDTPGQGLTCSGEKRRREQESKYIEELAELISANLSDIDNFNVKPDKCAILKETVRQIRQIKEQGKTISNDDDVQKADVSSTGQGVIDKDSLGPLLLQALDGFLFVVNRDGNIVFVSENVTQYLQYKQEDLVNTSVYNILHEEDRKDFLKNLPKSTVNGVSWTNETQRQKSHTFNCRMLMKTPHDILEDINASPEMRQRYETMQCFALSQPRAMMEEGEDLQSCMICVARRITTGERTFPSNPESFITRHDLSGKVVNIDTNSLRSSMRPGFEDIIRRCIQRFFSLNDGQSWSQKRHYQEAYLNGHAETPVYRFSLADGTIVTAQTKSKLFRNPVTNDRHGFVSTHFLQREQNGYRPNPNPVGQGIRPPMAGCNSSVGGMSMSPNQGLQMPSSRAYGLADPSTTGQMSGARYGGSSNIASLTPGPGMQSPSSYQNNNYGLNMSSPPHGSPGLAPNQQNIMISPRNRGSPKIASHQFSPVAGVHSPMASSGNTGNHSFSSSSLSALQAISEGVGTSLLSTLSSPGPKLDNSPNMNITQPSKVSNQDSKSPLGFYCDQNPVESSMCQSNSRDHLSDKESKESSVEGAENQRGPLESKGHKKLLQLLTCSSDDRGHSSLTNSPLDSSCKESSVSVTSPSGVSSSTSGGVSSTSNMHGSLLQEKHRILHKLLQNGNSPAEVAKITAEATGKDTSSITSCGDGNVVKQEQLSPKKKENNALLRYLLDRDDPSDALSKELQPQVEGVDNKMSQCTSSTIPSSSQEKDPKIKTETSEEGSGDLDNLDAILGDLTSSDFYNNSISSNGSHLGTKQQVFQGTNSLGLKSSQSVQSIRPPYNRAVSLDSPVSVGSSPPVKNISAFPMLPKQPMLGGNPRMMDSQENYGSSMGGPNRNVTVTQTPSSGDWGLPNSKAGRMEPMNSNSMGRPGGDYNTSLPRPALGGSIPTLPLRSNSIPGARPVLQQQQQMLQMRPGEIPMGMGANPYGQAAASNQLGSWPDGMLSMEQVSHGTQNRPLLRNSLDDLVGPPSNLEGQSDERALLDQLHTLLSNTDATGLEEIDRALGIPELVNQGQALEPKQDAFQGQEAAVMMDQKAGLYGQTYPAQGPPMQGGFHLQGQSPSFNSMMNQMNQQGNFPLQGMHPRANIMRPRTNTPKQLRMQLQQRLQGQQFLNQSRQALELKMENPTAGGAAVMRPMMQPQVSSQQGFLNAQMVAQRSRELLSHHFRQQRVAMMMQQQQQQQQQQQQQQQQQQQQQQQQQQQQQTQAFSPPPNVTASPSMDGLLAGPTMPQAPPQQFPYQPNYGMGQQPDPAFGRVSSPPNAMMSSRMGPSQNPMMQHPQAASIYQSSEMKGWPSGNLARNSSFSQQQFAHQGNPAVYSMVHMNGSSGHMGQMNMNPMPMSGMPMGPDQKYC
LRH-1 inv ag: inverse agonists of human LRH-1 (NR5A2); HEK293T StAR-luciferase reporter, LRH-1 transfected, 24 h; inhibition, % at 3.6 µM; 360,000 tested, 0.13% active; AID 602396;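 active = inhibition above the mean inhibition of all tested compounds plus 3 SD, cut at about 73% in these data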;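 also: 0% = DMSO wells and 100% = reporter-only cells lacking LRH-1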
SRC1 inh: inhibits human SRC1 coactivator; HEK293 GAL4-SRC1 luciferase reporter, luminescence; 360,000 tested, 0.12% active; inhibition, % at 3.6 µM; AID 588354; Q15788;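 active = inhibition above the campaign mean plus 3 SD, with each screening campaign given its own cutoff, cut at about 60% in these data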;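 also: 0% = DMSO treated cells and 100% = gossypol at 36 µM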
VP16 Luc counter: VP16 inhibition counter-screen for COUP-TFII; shares compounds with NR2F2 inh; HEK293 Gal4-VP16 luciferase reporter, luminescence; inhibition, % at 8.5 µM; 2,500 tested, 25% active; AID 687007; in the data active = inhibition above about 13%
COUP-TFII conf: confirmation of human COUP-TFII (NR2F2) inhibitors. shares compounds with NR2F2 inh. HEK293 NGFI-A luciferase reporter, luminescence. inhibition, % at 8.5 µM. 2,500 tested, 45% active;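 active = mean inhibition over three repeats above a set limit taken from the earlier primary screen, cut at about 38% in these data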;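 also: 100% = cells given the luciferase reporter alone without the COUP-TF2 vector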
* marks the source's active call; other numbers are inactive results; · = no result shown.

SMILES	SRC2 inh	NR2F2 inh	NCOA3 inh	LRH-1 inv ag	SRC1 inh	VP16 Luc counter	COUP-TFII conf
COc1ccc(-n2ncc3c(N4CCC(C(N)=O)CC4)ncnc32)cc1	-56	-33	-111	-113	-102	·	·
COc1ccc(/C=C/C(=O)Nc2ccccc2C)cc1S(=O)(=O)N1CCOCC1	-13	48*	0	-36	-14	-80	-20
CCc1c(-c2ccccc2OC)ncn1Cc1cccc(-c2ccccc2)c1	28	51*	·	19	·	6	16
CN(C)c1ccc(C=C2C=C(c3ccccc3)OC2=O)cc1	9	-21	-14	-35	-18	·	·
O=S1(=O)CC2c3ccc(F)cc3CN2CN1C1CCCC1 (centres undefined)	31	-11	·	·	·	·	·
COc1ccc(NS(=O)(=O)c2cccc(C(=O)NN=Cc3ccc(OC)cc3OC)c2)cc1	9	38*	-2	-1	0	-7	-5
O=S(=O)(c1ccccc1)N1CCC(O)(CSc2ccc(F)cc2)CC1	35	40*	23	27	12	2	27
CCOC(=O)N1CCN(C(=O)c2ccc3c(c2)N(C)C(=O)/C(=C\c2ccc(OCC)c(OC)c2)S3)CC1	16	51*	-1	26	-16	2	24
Cc1cc(C)c(CN2CCN(C(=O)Cn3cnc4c(OCc5ccccc5)ncnc43)CC2)c(C)c1	22	63*	25	32	26	-5	64*
Cc1ccc(CN2CCCCC(NC(=O)Nc3ccccc3F)C2=O)cc1 (centres undefined)	2	-15	·	·	·	·	·
COc1ccc(CCC(=O)Nc2cccc(S(=O)(=O)N3CCCCCC3)c2)cc1OC	1	16	19	-26	18	·	·
Nc1ccc(-c2ccc(N)c(C(=O)O)c2)cc1C(=O)O	-34	-4	-1	11	-17	·	·
CC(=O)N1CCc2cc(Br)c(S(=O)(=O)NCc3ccc(Cl)cc3)cc21	-22	-3	·	·	·	·	·
O=C(Nc1ccccc1)Nc1cc(OCC(F)(F)F)cc(OCC(F)(F)F)c1	17	67*	67*	59	9	0	20
COc1ccc(-c2cn(-c3ccc(OC)cc3)c3[n+]2-c2ccccc2CC3)cc1	-16	62*	69*	72	47	12	55*
CN(C(=O)c1cccc(NC(=O)Cc2ccc(NC(=O)C3CCCN(C(=O)CCc4ccccc4)C3)cc2)c1)C1CCCC1 (centres undefined)	-4	58*	16	29	38	0	51*
C=C1C(=O)C23C(O)C1CCC2C12CCCC(C)(COC(C)=O)C1C(O)C3(O)OC2 (centres undefined)	20	48*	74*	77*	77*	77*	52*
CCCCN(C)C(=O)CNc1nnnn1-c1ccccc1	-8	-12	·	·	·	·	·
Cc1nnsc1C(=O)NC1CCCc2c1cnn2-c1ccccc1F (centres undefined)	15	45*	-16	41	2	0	45*
CN1C(=O)/C(=C\c2ccccc2F)Sc2ccc(C(=O)NC3CCN(Cc4ccccc4)CC3)cc21	20	41*	19	29	10	-2	20
Cn1c2ccccc2c(=O)c2cc(C#CC3(O)CCCCC3)ccc21	6	45*	19	9	17	-67	38*
COc1cc(CNc2ncnc3c2ncn3[C@H]2CN(Cc3ccc(C(=O)O)cc3)C[C@@H](CO)O2)cc(OC)c1OC	-13	12	-8	11	-3	·	·
Cc1cccc(-c2cccc3c4c([nH]c23)[C@@H]2C[C@H](N(C)C(=O)Nc3ccccc3C)[C@H]([C@H](C)O)CN2CC4)c1	-5	-5	·	·	·	·	·
CCOC(=O)[C@]12CCCCC/C=C\1N(CCc1ccc(Cl)cc1)C(=O)[C@H]2CC(=O)NCc1ccc(OC)c(OC)c1	4	-2	·	·	·	·	·
Cc1nc(NCc2ccccn2)c2ccccc2n1	12	43*	35	15	6	0	22
SMILES	SRC2 inh	NR2F2 inh	NCOA3 inh	LRH-1 inv ag	SRC1 inh	VP16 Luc counter	COUP-TFII conf
COc1ccc(-c2coc3c(C(=O)Nc4cccnc4)cccc23)c(C)c1	-3	55*	-13	-2	-4	-16	18
CCCCCCCCN1C(=O)[C@@H](CC(=O)NCc2ccc(C)o2)C[C@@]2(C(=O)OC)C1=C[C@H](C(C)C)O[C@@H]2C1CC1	6	0	·	·	·	·	·
COC(=O)[C@]12C[C@H](CC(=O)NCc3cccs3)C(=O)N(Cc3ccccc3)C1=C[C@H](COCc1ccccc1)O[C@@H]2C	1	-17	·	·	·	·	·
CN(C)c1ccc(CC(=O)N2CCCCC2c2cc(C(=O)Nc3ccccc3Cl)no2)cc1 (centres undefined)	22	48*	5	17	7	2	26
CCOC(=O)N1CCC(NC(=O)C2CCCN(Cc3nc(-c4ccc(CC)cc4)oc3C)C2)CC1 (centres undefined)	19	54*	38	31	4	0	45*
O=S(=O)(NCc1ccncc1)c1ccc(Br)s1	20	63*	23	28	33	7	54*
Cc1cc(C)c(CN2CCN(C(=O)Cn3cnc4c(NCc5ccccc5)ncnc43)CC2)c(C)c1	5	80*	15	47	33	9	70*
CCCCCCn1ccc(=N)cc1	-1	76*	-17	35	-7	4	50*
CCN(CC)c1ccc(C(=C2C=CC(=[N+](CC)CC)C=C2)c2ccc(N(CC)CC)cc2)cc1	16	83*	79*	96*	67*	57*	80*
Cc1ccc(S(=O)(=O)Nc2ccc3nc(C)sc3c2)cc1	·	·	16	20	16	·	·
Cc1cc(C(=O)CN2C(=O)c3ccccc3S2(=O)=O)c(C)n1-c1ccccc1	41	35	-5	-10	-12	·	·
O=C(Cn1cnc2ccccc2c1=O)Nc1ccc2c(c1)OCO2	-24	-25	-43	-30	-54	·	·
COc1cccc(C(=O)Nn2c(-c3cccs3)nc3ccccc3c2=O)c1OC	9	6	4	6	-11	·	·
CCN(CC)c1ccc(C(=O)NNC(=O)CCl)cc1	-3	5	-8	5	-61	·	·
Cc1c(C(=O)NCc2ccc(C(C)C)cc2)sc(=O)n1Cc1ccc(S(=O)(=O)N(C)C)cc1	-1	68*	31	32	20	7	64*
O=C(Cn1cnc2ccccc21)Nc1ccc2c(c1)OCCCO2	10	39*	5	10	6	-24	9
Cc1ccc(NC(=O)C2CCCN(C(=O)c3ccc(Cl)cc3)C2)cc1S(=O)(=O)N1CCOCC1 (centres undefined)	-12	38*	10	15	12	-7	3
Cc1cnc(NC(=O)COc2ccccc2Cl)s1	34	41*	-12	-75	-29	-28	4
